The entries come from a sample that favours hits as a whole.
TTR transcr act: TTR transcription activators in neuroblastoma reporter cells, primary screen, cell-based, luminescence, SH-SY5Y, TTR promoter Gaussia luciferase; 100% = recombinant luciferase protein wells; activation, % at 16.7 µM; 92,000 tested, 1.3% active; AID 1117267, 2014;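 active = activation above the mean of all tested compounds plus 3 SD, cut at about 9.5% in these data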;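 note: cells exposed to compounds for one day before reading; 0% = median of all test compound wells on the plate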
TTR inh HuH7: TTR promoter reporter inhibitors in hepatoma cells, counter-screen for TTR transcription activator project, cell-based, luminescence, HuH7 hepatoma; 1,100 tested, 4% active; shares compounds with TTR transcr act; inhibition, % at 16.7 µM; HuH7 TTR promoter-Gaussia luciferase reporter;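 active = average inhibition above the solvent-only control wells' mean plus 3 SD, cut at about 15% in these data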;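 note: 0% = cells with DMSO only and 100% = cells with inhibitor control FD; inhibitors lower well luminescence so higher value means more inhibition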
TTR up confirm: TTR transcription activators, retest, confirmation, cell-based, luminescence, SH-SY5Y, triplicate; shares compounds with TTR transcr act; SHSY5Y TTR promoter Gaussia luciferase; 100% = purified Lucia enzyme wells, no cells; activation, % at 16.7 µM; 1,100 tested, under 10 active; AID 1117280, 2014;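 active = mean activation above a set limit taken from the earlier primary screen, cut at about 11% in these data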;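 note: 0% = DMSO-treated cells and 100% = recombinant Lucia luciferase without cells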
* hit, by the source's call.

SMILES | TTR transcr act | others
CC1(C)O[C@@H](CC(=O)O)[C@]23CO[C@H](C(=O)[C@]4(C)C2CC[C@@]2(C)[C@H](c5ccoc5)OC(=O)C5O[C@]524)[C@@H]13 (some centres undefined) | 21.9* | TTR inh HuH7=-1.5;TTR up confirm=0.5
CC1CCc2c(sc3ncnc(N4CCOCC4)c23)C1 (centres undefined) | -1.0
CC1SC(c2ccccc2Cl)NC1=O (centres undefined) | 10.8* | TTR inh HuH7=-3.9;TTR up confirm=-0.4
O=C1C2C3C=CC(C4CC34)C2C(=O)N1c1cccc2ccccc12 (centres undefined) | -2.0
CSC1=NCCN1C(=O)Cc1ccc(-c2ccccc2)cc1 | -1.2
C[C@@H]1CCCCO[C@@H](CN(C)C(=O)Nc2ccc(F)cc2)[C@@H](C)CN([C@H](C)CO)C(=O)c2cc(NC(=O)Nc3ccc4c(c3)OCO4)ccc2O1 | -1.2
COc1ccc(S(=O)(=O)N(C)C[C@H]2Oc3c(NC(=O)c4ccncc4)cccc3C(=O)N([C@H](C)CO)C[C@@H]2C)cc1 | -2.2
C#CCOCCOCCOCCNc1nc(N2CCN(C(=O)Cn3cc(CCCCN)nn3)CC2)nc(N2CCN(C(=O)[C@H]([C@@H](C)CC)n3cc(CCCN=C(N)N)nn3)CC2)n1 | -1.1
Cc1cccc(N2CCN(C(=O)c3cc(S(=O)(=O)N(C)C)ccc3Cl)CC2)c1C | 2.0
CCOc1cc(C2NC(=O)NC(C)=C2C(=O)OC(C)CC)cc(Br)c1O (centres undefined) | 2.4
CCCCOc1ccc(C(=O)NC2CCCCN(Cc3ccc(Cl)cc3)C2=O)cc1 (centres undefined) | -2.0
CCOc1ccc(N(C(C)=O)c2nc(C)cc(C)c2C#N)cc1 | 19.3* | TTR inh HuH7=-6.4;TTR up confirm=0.2
O=C(CNC(=S)N(Cc1ccccc1)Cc1cccnc1)NC1CC1 | 5.4
CC(C)n1nnnc1-c1cccc(Cl)c1 | 11.8* | TTR inh HuH7=0.6;TTR up confirm=1.2
O=C(CNC1CCCC1)Nc1cc(Cl)ccc1[N+](=O)[O-] | -1.7
CC(CCN1C(N(C)C)=NC[C@@H]1C)c1ccccc1 (some centres undefined) | 0.7
CC(C)N1CCN(Cc2ccc3c(c2)Cc2ccccc2-3)CC1CCO (centres undefined) | 1.6
O=C1CN(C(=O)c2ccccn2)c2ccccc2N1 | 0.1
CCCCn1c(SCC(=O)Nc2cc(C)on2)nc2cc(S(N)(=O)=O)ccc21 | 1.1
COC(=O)c1cc(NC(=O)c2c(C)noc2C)ccc1N1CCOCC1 | -1.0
N/C(=N\OC(=O)c1ccccc1)c1cccnc1 | 10.2* | TTR inh HuH7=-11.0;TTR up confirm=1.9
O=C1C(CN2CCCC2)CCCC1CN1CCCC1 (centres undefined) | 1.7
COc1ccc(CSc2nncn2C)cc1F | -1.8
O=C(O)CC/C(=N/NC(=O)CNC(=O)Cc1ccc(Cl)cc1)c1ccccc1 | 0.7
COc1cc(Cl)c(CN2CCC(CCC(=O)NC3CC3)CC2)cc1OC | 1.1
SMILES | TTR transcr act | others
O=C(c1cccc(C(F)(F)F)c1)N1CCC(=O)N(C(CO)Cc2ccccc2)CC1 (centres undefined) | 1.2
O=C(O)CCC(=O)N1CCN(S(=O)(=O)c2cccs2)CC1 | 3.9
CCCn1c(SCC(=O)c2[nH]c(C)c(C(C)=O)c2C)n[nH]c1=O | -0.5
O=C(Nc1nc2ncccn2c1-c1ccc(F)cc1)c1ccc(F)cc1 | -0.7
CC(C)C[C@H]1CNC(=S)N1C[C@H]1CCCN1C[C@H](CC(C)C)N1C[C@H](Cc2ccc(O)cc2)N(CCc2ccccc2)C1=S | -3.0
COC(=O)c1cc(NCc2ccccc2F)ccc1N1CCOCC1 | 10.4* | TTR inh HuH7=-9.3;TTR up confirm=-1.1
O=[N+]([O-])c1ccc2nc(CNc3nc(N4CCOCC4)nc4c3ncn4-c3ccsc3)[nH]c2c1 | 1.9
COCCCNC(=O)C[C@@H]1C(=O)N(CCc2ccc(Cl)cc2)C2=CCCCC[C@]21C(=O)OC | 1.1
O=C(NNC(=O)c1cc(F)c(F)cc1Cl)c1ccc(NS(=O)(=O)c2cccs2)cc1 | 1.3
N/C(CCN1CCOCC1)=N/O | 10.2* | TTR inh HuH7=-16.2;TTR up confirm=-0.1
COC(=O)c1cnc(Nc2nc(C(N)c3ccccc3Cl)cs2)nc1C(F)(F)F (centres undefined) | 2.5
C/C(=N\NC(=O)C(O)c1ccccc1)c1ccc(Cl)cc1 (centres undefined) | 23.5* | TTR inh HuH7=-10.7;TTR up confirm=0.4
Cc1cc2cc3c(cc2n2c(SCC(=O)Nc4nc(-c5ccccc5)cs4)nnc12)OCO3 | 1.0
Cc1cc(=O)oc2cc(OCC#N)ccc12 | 2.0
Cn1c2ccc(F)cc2c2ncn(Cc3ccco3)c(=O)c21 | -0.3
CCc1nnc(NC(=O)CSc2nnc(-c3ccccc3O)n2CC)s1 | 22.1* | TTR inh HuH7=-14.0;TTR up confirm=0.8
CN(Cc1ccccc1)C(=O)Cn1nnc(-c2ccccc2)c1COc1ccccc1 | -2.7
CCOC(=O)c1c(-c2ccccc2)csc1NC(=O)C(C)NCCCN1CCOCC1 (centres undefined) | 13.5* | TTR inh HuH7=-27.1;TTR up confirm=0.1
CCOc1ccc(NC(=O)Nc2ccc(Br)cn2)cc1 | 2.4
O=C1CC[C@@H](CN(Cc2ccccn2)Cc2nc(Cc3cccc(C(F)(F)F)c3)no2)N1 | 2.1
CCCCn1c2c(cc(C(=O)OC)c1=O)C(=O)CCC2 | 23.5* | TTR inh HuH7=-0.1;TTR up confirm=-0.9
COc1cc(-c2cc(C(=O)OCC(=O)NC3CC3)c3ccccc3n2)cc(OC)c1OC | -3.2
Cc1nc(SCC(=O)NC(C)(C)C)c2c(-c3cccs3)csc2n1 | 13.6* | TTR inh HuH7=-16.2;TTR up confirm=-0.1
COCCCNC(=O)c1cccc(OC)c1OC | -1.6
COc1cc(-c2cc(C(=O)NN3CCN(C)CC3)c3ccccc3n2)cc(OC)c1OC | 35.8* | TTR inh HuH7=-10.8;TTR up confirm=3.0
SMILES | TTR transcr act | others
O=C(Nc1ccccc1)Nc1c(-c2ccc(F)cc2)nc2ncccn12 | 1.6
COc1ccc([C@H]2C[C@H](O)[C@@H](n3cc(C4CC4)nn3)CN2C(=O)c2cccs2)cc1 | 1.3
O=S(=O)(NCc1csc(-c2cccnc2)n1)c1ccc(Br)cc1 | 0.5
COCCN(CC(=O)Nc1cccc(C)c1C)C(=O)Cc1cccs1 | 5.1
Cc1ccc(OCC(=O)Nc2ccccc2F)cc1C | 3.2
COc1ccc(-c2cc3c(c4c2ccn4C)C2CCC3C2)cc1 (centres undefined) | -0.9
O=C(OCc1cn(Cc2ccc(F)cc2F)nn1)N1CCCC1 | 0.6
Cc1nc(CSc2ccccc2)cc(=O)[nH]1 | -0.1
O=C(CCN1CCOCC1)NCc1ccccc1 | 0.9
COc1ccc(N2CCN(CC(=O)NC(=O)NC(C)(C)C)CC2)cc1 | 0.5
Cc1ccccc1Nc1nc(-c2ccccc2)c(C(=O)Nc2cccnc2)s1 | 13.5* | TTR inh HuH7=-13.4;TTR up confirm=-0.8
O=C(NCC(=O)N(CC1CCCO1)C(C(=O)NC1CCCCC1)c1cccnc1)c1cccs1 (centres undefined) | -0.8
O=S(=O)(Oc1ccccc1-c1ccccc1)c1ccccc1 | -0.5
CCOc1ccc(CCNC(=O)c2ccc3[nH]ccc3c2)cc1OCC | 0.3
CCOC(=O)N1CCN(C(=O)COC(=O)c2ccc(N(C)C)cc2)CC1 | -0.4
O=S(=O)(NCc1cc(-c2ccc(Cl)cc2)no1)c1ccc(Cl)cc1 | -0.8
COc1ccc(OC(C)C(=O)NC2CCCCCC2)cc1 (centres undefined) | 0.0
COc1cccc(NC(=O)C2CCCN2S(=O)(=O)c2ccc3c(c2)C(C)(C)C(=O)N3C)c1 (centres undefined) | -1.5
CC(=O)COc1ccc2c(C)c(C)c(=O)oc2c1 | 13.8* | TTR inh HuH7=-9.4;TTR up confirm=8.3
O=C(/C=C/Nc1ccc(Br)cn1)c1cccc(OC(F)F)c1 | 2.7
COc1ccccc1NC(=O)c1cc(C(=O)Nc2ccccc2OC)n(C)n1 | 0.9
Cc1cc(NC(=O)CSc2n[nH]c(-c3cccs3)n2)no1 | 4.0
CCN(CC)c1ccc(N=Cc2ccc([N+](=O)[O-])o2)cc1 | 17.0* | TTR inh HuH7=-2.1;TTR up confirm=-0.1

Screening data deposited in PubChem by The Scripps Research Institute Molecular Screening Center.
